Reference: PubChem BioAssay (NCI)
Compounds without any hit were thinned out: in the full panel of roughly 83,000, 20% have a hit.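 For each line, cells grew in 96-well plates with the test compound present at a single concentration for 48 hours.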 Unmarked numbers belong to inactive results. Calls of active or inactive are those of the source. The calls were made as follows: active = growth percent below 10; inactive = the rest.

Assays:
Assay in all cases: NCI-60 one-dose screen, 48 h (100 = growth as untreated, 0 = no growth, -100 = all killed)
Conditions in all cases: 10 µM unless noted
SK-MEL-2 melanoma = system: SK-MEL-2 melanoma
EKVX NSCLC = system: EKVX NSCLC
SN12C renal = system: SN12C renal
UO-31 renal = system: UO-31 renal
TK-10 renal = system: TK-10 renal
ACHN renal = system: ACHN renal
CAKI-1 renal = system: CAKI-1 renal
A498 renal = system: A498 renal
CCRF-CEM leukemia = system: CCRF-CEM leukemia
MOLT-4 leukemia = system: MOLT-4 leukemia

CC(=O)Oc1ccc(OC(C)=O)c2ccccc12
growth (SK-MEL-2 melanoma): 113% | growth (EKVX NSCLC): 92.3% | growth (SN12C renal): 85.8% | growth (UO-31 renal): 23.7% | growth (TK-10 renal): 103% | growth (ACHN renal): 75.7% | growth (CAKI-1 renal): 100% | growth (A498 renal): 118% | growth (CCRF-CEM leukemia): -6.08% (active) | growth (MOLT-4 leukemia): -13.9% (active)

O=S(=O)(NCCNc1nccc(-c2c(-c3cccc(O)c3)nc3occn23)n1)c1ccc(Br)cc1
growth (SK-MEL-2 melanoma): 29.1% | growth (EKVX NSCLC): 62.1% | growth (SN12C renal): 35.6% | growth (UO-31 renal): 30.8% | growth (TK-10 renal): 69.8% | growth (ACHN renal): 29.8% | growth (CAKI-1 renal): 20.2% | growth (A498 renal): 39.7% | growth (CCRF-CEM leukemia): 14.6% | growth (MOLT-4 leukemia): 10.2%

CCOC(=O)c1cnc2c(N=Nc3ccc(OC)cc3)c(N)nn2c1N
growth (SK-MEL-2 melanoma): 102% | growth (EKVX NSCLC): 103% | growth (SN12C renal): 95.2% | growth (UO-31 renal): 94.2% | growth (TK-10 renal): 104% | growth (ACHN renal): 109% | growth (CAKI-1 renal): 96.6% | growth (A498 renal): 92.5% | growth (CCRF-CEM leukemia): 103% | growth (MOLT-4 leukemia): 88%

Cc1ccc(C(=O)c2ccc(CC(=O)N=Nc3c(O)[nH]c4ccc(Br)cc34)n2C)cc1
growth (SK-MEL-2 melanoma): 91.3% | growth (EKVX NSCLC): 74.3% | growth (SN12C renal): 85.2% | growth (UO-31 renal): 64.7% | growth (TK-10 renal): 131% | growth (ACHN renal): 88.9% | growth (CAKI-1 renal): 79.7% | growth (A498 renal): 89.3% | growth (CCRF-CEM leukemia): 95.4% | growth (MOLT-4 leukemia): 86%

CC/C=C\CCC/C=C1/C(=O)C=C[C@@H]1C/C=C\CCCC(=O)OC
growth (SK-MEL-2 melanoma): 87.3% | growth (EKVX NSCLC): 99.3% | growth (SN12C renal): 11.6% | growth (UO-31 renal): 69.8% | growth (TK-10 renal): 100% | growth (ACHN renal): 42.9% | growth (CAKI-1 renal): 54.1% | growth (A498 renal): 95.9% | growth (CCRF-CEM leukemia): 3.2% (active) | growth (MOLT-4 leukemia): 3.52% (active)

CCN1C(=O)N(CC)C2Nn3c(s/c(=C\c4ccccc4Br)c3=O)=NC21 (stereo not given)
growth (SK-MEL-2 melanoma): 48.5% | growth (EKVX NSCLC): 44.4% | growth (SN12C renal): 35.4% | growth (UO-31 renal): 55% | growth (TK-10 renal): 81.5% | growth (ACHN renal): 30.5% | growth (CAKI-1 renal): 21.5% | growth (A498 renal): -0.799% (active) | growth (CCRF-CEM leukemia): 15.2% | growth (MOLT-4 leukemia): 23.2%

NS(=O)(=O)c1ccc(NC(=O)/C(=C\c2ccc(Cl)cc2Cl)NC(=O)c2ccccc2)cc1
growth (SK-MEL-2 melanoma): 95.3% | growth (EKVX NSCLC): 99.6% | growth (SN12C renal): 94.7% | growth (UO-31 renal): 75.8% | growth (TK-10 renal): 104% | growth (ACHN renal): 98.2% | growth (CAKI-1 renal): 88.6% | growth (A498 renal): 95% | growth (CCRF-CEM leukemia): 105% | growth (MOLT-4 leukemia): 92.3%

O=C(C1=Cc2cc3ccccc3n2Cc2cnnn21)c1ccc(O)cc1
growth (SK-MEL-2 melanoma): 59% | growth (EKVX NSCLC): 89.9% | growth (SN12C renal): 57.7% | growth (UO-31 renal): 63.1% | growth (TK-10 renal): 90.9% | growth (ACHN renal): 75.4% | growth (CAKI-1 renal): 37.5% | growth (A498 renal): 111% | growth (CCRF-CEM leukemia): 72.5% | growth (MOLT-4 leukemia): 44.6%

COc1ccc(NC(=O)Nc2ccc(OCCCCCC(=O)NO)cc2)cc1
growth (SK-MEL-2 melanoma): 79.9% | growth (EKVX NSCLC): 121% | growth (SN12C renal): 97% | growth (UO-31 renal): 87.4% | growth (TK-10 renal): 89.3% | growth (ACHN renal): 107% | growth (CAKI-1 renal): 93.5% | growth (A498 renal): 85.2% | growth (CCRF-CEM leukemia): 85.6% | growth (MOLT-4 leukemia): 85.6%

Oc1ccc(/C=C/c2ccc(O)cc2)cc1
growth (SK-MEL-2 melanoma): 90.8% | growth (EKVX NSCLC): 76.5% | growth (SN12C renal): 62.5% | growth (UO-31 renal): 21.5% | growth (TK-10 renal): 61.1% | growth (ACHN renal): 11% | growth (CAKI-1 renal): 78.7% | growth (A498 renal): 77.5% | growth (CCRF-CEM leukemia): 4.33% (active) | growth (MOLT-4 leukemia): 74.9%

Cc1ccc(-c2nc(/C=C3/C(=O)Nc4ccc(F)cc43)c3ccccn23)cc1
growth (SK-MEL-2 melanoma): 31.9% | growth (EKVX NSCLC): 87.2% | growth (SN12C renal): 88.2% | growth (UO-31 renal): 70.2% | growth (TK-10 renal): 89.2% | growth (ACHN renal): -3.57% (active) | growth (CAKI-1 renal): 60.5% | growth (A498 renal): 97.7% | growth (CCRF-CEM leukemia): 77.4% | growth (MOLT-4 leukemia): 77.7%

Cc1nc2sc(C(=O)Nc3cccc(Br)c3C)c(N)c2cc1C(O)c1ccccc1 (stereo not given)
growth (SK-MEL-2 melanoma): 29.7% | growth (EKVX NSCLC): 39.7% | growth (SN12C renal): 8.12% (active) | growth (UO-31 renal): 30.9% | growth (TK-10 renal): 44.7% | growth (ACHN renal): 21.9% | growth (CAKI-1 renal): 20.4% | growth (A498 renal): -12.8% (active) | growth (CCRF-CEM leukemia): 17.2% | growth (MOLT-4 leukemia): 12%

CN1C(=O)/C(=C/c2ccc(C(=O)Nc3ncc(Cc4cccc(Cl)c4)s3)cc2)SC1=S
growth (SK-MEL-2 melanoma): 91.7% | growth (EKVX NSCLC): 55.9% | growth (SN12C renal): 84.2% | growth (UO-31 renal): 55.6% | growth (TK-10 renal): 56% | growth (ACHN renal): 33.2% | growth (CAKI-1 renal): 26.3% | growth (A498 renal): 74.9% | growth (CCRF-CEM leukemia): 69.3% | growth (MOLT-4 leukemia): 52.4%

O=C(Nc1ccccc1[N+](=O)[O-])c1ccc(Cl)c(Cl)c1
growth (SK-MEL-2 melanoma): 95.6% | growth (EKVX NSCLC): 85.3% | growth (SN12C renal): 94.7% | growth (UO-31 renal): 71.1% | growth (TK-10 renal): 124% | growth (ACHN renal): 94.7% | growth (CAKI-1 renal): 92.8% | growth (A498 renal): 58.7% | growth (CCRF-CEM leukemia): 106% | growth (MOLT-4 leukemia): 96.7%

Cc1ccc(/C=C/C(=O)Nc2ncc(Cc3ccc(F)cc3)s2)o1
growth (SK-MEL-2 melanoma): 46.9% | growth (EKVX NSCLC): 48.5% | growth (SN12C renal): 66.3% | growth (UO-31 renal): 40.4% | growth (TK-10 renal): 61.9% | growth (ACHN renal): 56.3% | growth (CAKI-1 renal): 35.4% | growth (A498 renal): 27.3% | growth (CCRF-CEM leukemia): 45.1% | growth (MOLT-4 leukemia): 35%

N#CSc1c[nH]c2cccc(/C=C/C(=O)/C=C(O)/C=C/c3cccc4[nH]cc(SC#N)c34)c12
growth (SK-MEL-2 melanoma): -58.8% (active) | growth (EKVX NSCLC): -23.9% (active) | growth (SN12C renal): -71.2% (active) | growth (UO-31 renal): -87.3% (active) | growth (TK-10 renal): -44.8% (active) | growth (ACHN renal): -85.6% (active) | growth (CAKI-1 renal): -70% (active) | growth (A498 renal): -12.7% (active) | growth (CCRF-CEM leukemia): -22.1% (active) | growth (MOLT-4 leukemia): -39% (active)

Nc1nc2c(c3ncccc13)C(c1cccc(Cl)c1)Cc1ncccc1-2 (stereo not given)
growth (SK-MEL-2 melanoma): 25.3% | growth (EKVX NSCLC): 39.8% | growth (SN12C renal): 36.7% | growth (UO-31 renal): 38% | growth (TK-10 renal): 55.8% | growth (ACHN renal): 45.5% | growth (CAKI-1 renal): 30.2% | growth (A498 renal): -7.23% (active) | growth (CCRF-CEM leukemia): 19.7% | growth (MOLT-4 leukemia): 14.5%

Cc1ccc(NC(=O)Cn2c(Br)nc3c2c(=O)n(C)c(=O)n3C)cc1
growth (SK-MEL-2 melanoma): 84.9% | growth (EKVX NSCLC): 55.5% | growth (SN12C renal): -30% (active) | growth (UO-31 renal): 14.1% | growth (TK-10 renal): 9.94% (active) | growth (ACHN renal): -66.6% (active) | growth (CAKI-1 renal): 53% | growth (A498 renal): -6.02% (active) | growth (CCRF-CEM leukemia): 40.7% | growth (MOLT-4 leukemia): 58.8%

O=C(CCl)NNc1nccc(Nc2ccc(S(=O)(=O)Nc3ccncc3)cc2)n1
growth (SK-MEL-2 melanoma): 38% | growth (EKVX NSCLC): 62.2% | growth (SN12C renal): 23.8% | growth (UO-31 renal): 63.3% | growth (TK-10 renal): 74.6% | growth (ACHN renal): 37.7% | growth (CAKI-1 renal): 30.4% | growth (A498 renal): 80.8% | growth (CCRF-CEM leukemia): 23.8% | growth (MOLT-4 leukemia): 44%

Cc1c2cccnc2c(C)c2c1c1cc(CO)ccc1n2C
growth (SK-MEL-2 melanoma): 29.9% | growth (EKVX NSCLC): 20.3% | growth (SN12C renal): 14.7% | growth (UO-31 renal): 17.9% | growth (TK-10 renal): 26.7% | growth (ACHN renal): 13.9% | growth (CAKI-1 renal): 7.09% (active) | growth (A498 renal): -81.1% (active) | growth (CCRF-CEM leukemia): 29.9% | growth (MOLT-4 leukemia): 22.9%

NC(=O)c1c(NC(=O)c2cccs2)sc2c1CCC(=O)C2
growth (SK-MEL-2 melanoma): 81.6% | growth (EKVX NSCLC): 69.6% | growth (SN12C renal): 44.9% | growth (UO-31 renal): 28.8% | growth (TK-10 renal): 59.8% | growth (ACHN renal): 22% | growth (CAKI-1 renal): -1.29% (active) | growth (A498 renal): 95% | growth (CCRF-CEM leukemia): 8.75% (active) | growth (MOLT-4 leukemia): 13.6%
